Records with an inconclusive call do not appear. Activity calls are given as the source filed them. The call rests on the fitted dose curve.
Columns and labels:
[1] = molecular target: Acetylcholinesterase (Homo sapiens) (UniProt P22303); experiment: Acetylcholinesterase (AChE) small molecule antagonists: colormetric cell-based qHTS assay (AID 1347395); further: nearly all actives have a fitted effect of over 30% in size
In short: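 SH-SY5Y cells, plated overnight at 37 C, were exposed to compounds for 30 min at 37 C and 5% CO2. Acetylthiocholine plus DTNB was then added, and thiocholine from endogenous AChE was quantified colorimetrically after 90 min at 37 C.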

[2] = molecular target: Acetylcholinesterase (Homo sapiens) (UniProt P22303); experiment: Acetylcholinesterase (AChE) small molecule antagonists: enzyme-based qHTS assay (AID 1347397); settings: Potency: AChE enzyme activity inhibition; outcome: AChE enzyme activity inhibition; further: nearly all actives have a fitted effect of over 55% in size
In short: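 Human recombinant acetylcholinesterase; substrate acetylthiocholine; thiocholine quantified with DTNB (colorimetric). Compound preincubation 30 min RT; reaction 10 min RT.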

[3] = molecular target: Acetylcholinesterase (Homo sapiens) (UniProt P22303); experiment: Acetylcholinesterase (AChE) small molecule antagonists: fluorescence cell-based qHTS assay (AID 1347398); settings: Potency: AChE activity; outcome: AChE activity; further: nearly all actives have a fitted effect of over 50% in size
In short: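 Thiocholine generated from acetylthiocholine by SH-SY5Y cell AChE is detected with Thiolite Green (Ex/Em 490/520 nm) after 40 min at room temperature, following 30 min compound pretreatment at 37 C.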

[4] = molecular target: Acetylcholinesterase (Homo sapiens) (UniProt P22303); experiment: Acetylcholinesterase (AChE) small molecule antagonists: enzyme-based qHTS assay with human liver microsomes (AID 1347399); settings: Potency: qHTS inhibition; outcome: qHTS inhibition; further: nearly all actives have a fitted effect of over 60% in size
In short: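 Recombinant human AChE (50 mU/mL in the enzyme mix) and human liver microsomes (0.25 mg/mL final) were preincubated with compound and NADPH (0.25 mg/mL final) for 30 min at 37 C. Acetylthiocholine/DTNB was then added; thiocholine was read colorimetrically after 10 min at room temperature.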
On the % scale 0 is the no-effect control and ±100 the full control effect.

Chain of Acetylcholinesterase (Homo sapiens) (P22303 whole entry, looked up): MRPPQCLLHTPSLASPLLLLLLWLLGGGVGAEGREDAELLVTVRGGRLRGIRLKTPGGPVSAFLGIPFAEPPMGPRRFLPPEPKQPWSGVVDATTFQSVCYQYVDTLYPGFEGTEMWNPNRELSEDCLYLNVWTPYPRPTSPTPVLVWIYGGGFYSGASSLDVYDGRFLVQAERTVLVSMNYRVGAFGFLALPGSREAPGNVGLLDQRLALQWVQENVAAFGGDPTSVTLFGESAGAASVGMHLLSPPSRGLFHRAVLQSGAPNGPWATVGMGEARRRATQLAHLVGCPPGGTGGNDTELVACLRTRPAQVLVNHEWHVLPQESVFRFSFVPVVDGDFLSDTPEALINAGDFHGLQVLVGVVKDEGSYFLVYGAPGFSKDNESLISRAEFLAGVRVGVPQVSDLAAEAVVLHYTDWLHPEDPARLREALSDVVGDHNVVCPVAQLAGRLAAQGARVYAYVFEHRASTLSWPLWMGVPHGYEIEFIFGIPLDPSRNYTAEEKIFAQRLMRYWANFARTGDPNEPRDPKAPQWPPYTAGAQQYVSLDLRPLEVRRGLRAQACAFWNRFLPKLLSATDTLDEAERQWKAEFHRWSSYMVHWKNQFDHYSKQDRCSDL

Oc1cccc2c(O)cccc12
inactive: Potency [1] | Potency [2] | Potency [3] | Potency [4]

CCCCNc1ccc(C(=O)OCCOCCOCCOCCOCCOCCOCCOCCOCCOC)cc1
inactive: Potency [1] | Potency [2] | Potency [3] | Potency [4]

CC(C)(O)CCCC1=CCC(C=O)CC1 (configuration not stated)
inactive: Potency [1] | Potency [2] | Potency [3] | Potency [4]

Nc1ccc(Cl)c([N+](=O)[O-])c1
inactive: Potency [1] | Potency [2] | Potency [3] | Potency [4]

CCCSS/C(CCO)=C(\C)N(C=O)Cc1cnc(C)nc1N
inactive: Potency [1] | Potency [2] | Potency [3] | Potency [4]

OCCN1CN(CCO)CN(CCO)C1
inactive: Potency [1] | Potency [2] | Potency [3] | Potency [4]

Clc1nc2ccccc2nc1Cl
inactive: Potency [1] | Potency [2] | Potency [3] | Potency [4]

O=[N+]([O-])c1cncn1CCN1CCOCC1
inactive: Potency [1] | Potency [2] | Potency [3] | Potency [4]

NC(=O)CCCCC(N)=O
inactive: Potency [1] | Potency [2] | Potency [3] | Potency [4]

Cc1cnc(C)c(C)n1
inactive: Potency [1] | Potency [2] | Potency [3] | Potency [4]

CCN(CC)CCOc1ccc(Cc2ccccc2)cc1
inactive: Potency [1] | Potency [2] | Potency [3] | Potency [4]

Clc1ccc2nsnc2c1NC1=NCCN1
inactive: Potency [1] | Potency [2] | Potency [3] | Potency [4]

C[C@@H](O)[C@H](N)C(=O)O
inactive: activity, negative = inhibition [1] 2.29% [at 23.6 µM] | activity change, negative = inhibition [2] 0.985% [at 23.6 µM] | activity change, negative = inhibition [3] 4.69% [at 23.8 µM] | activity change, negative = inhibition [4] -2.85% [at 23.6 µM]

FC(F)(F)C(F)(F)C(F)(F)C(F)(F)C(F)(F)C(F)(F)CCI
inactive: Potency [1] | Potency [2] | Potency [3] | Potency [4]

COc1cc(C(C)C)ccc1C
inactive: activity, negative = inhibition [1] 0.291% [at 23.6 µM] | activity change, negative = inhibition [2] 1.63% [at 23.6 µM] | activity change, negative = inhibition [3] 2.94% [at 23.8 µM] | activity change, negative = inhibition [4] -4.86% [at 23.6 µM]

CC(=O)NO
inactive: Potency [1] | Potency [2] | Potency [3] | Potency [4]

O=C(Nc1ccc(Cl)cc1)Nc1ccc(Cl)c(C(F)(F)F)c1
inactive: Potency [1] | Potency [2] | Potency [3] | Potency [4]

Cc1cc(O)c(C(C)(C)C)cc1C(C)(C)C
inactive: Potency [1] | Potency [2] | Potency [3] | Potency [4]

CCO
inactive: Potency [1] | Potency [2] | Potency [3] | Potency [4]

CN1CCC(=C2c3ccccc3Sc3ccccc32)CC1
inactive: Potency [1] | Potency [2] | Potency [3] | Potency [4]

C=C(C)[C@H]1CC=C(C)CC1
inactive: Potency [1] | Potency [2] | Potency [3] | Potency [4]

O=C(OCc1ccccc1)C(=O)OCc1ccccc1
inactive: Potency [1] | Potency [2] | Potency [3] | Potency [4]

c1ccc2c(c1)ccc1c3ccccc3ccc21
inactive: Potency [1] | Potency [2] | Potency [3] | Potency [4]

CC(=O)OCC(C)OC(C)=O (configuration not stated)
inactive: Potency [1] | Potency [2] | Potency [3] | Potency [4]

CN(C)CCN(C)CCO
inactive: Potency [1] | Potency [2] | Potency [3] | Potency [4]

CCO[Si](OCC)(OCC)OCC
inactive: Potency [1] | Potency [2] | Potency [3] | Potency [4]

CCCCOc1ccc(CC(=O)NO)cc1
inactive: Potency [1] | Potency [2] | Potency [3] | Potency [4]

CCC(=O)/C=C/c1ccc(OC)cc1
inactive: Potency [1] | Potency [2] | Potency [3] | Potency [4]

O=C(CCCl)NCCc1ccccc1
inactive: Potency [1] | Potency [2] | Potency [3] | Potency [4]

CCOc1cccc(N)c1
inactive: Potency [1] | Potency [2] | Potency [3] | Potency [4]

O=C(O)[C@H](O)c1ccccc1
inactive: Potency [1] | Potency [2] | Potency [3] | Potency [4]

CC(C)(C)c1cc(CO)cc(C(C)(C)C)c1O
inactive: Potency [1] | Potency [2] | Potency [3] | Potency [4]

CN(C(=O)C(Cl)Cl)c1ccc(OC(=O)c2ccco2)cc1
inactive: Potency [1] | Potency [2] | Potency [3] | Potency [4]

CCOC(=O)c1ncn2c1CN(C)C(=O)c1cc(F)ccc1-2
inactive: Potency [1] | Potency [2] | Potency [3] | Potency [4]

BrCCCCCBr
inactive: Potency [1] | Potency [2] | Potency [3] | Potency [4]

Cn1c(=O)c2c(ncn2CC(=O)O)n(C)c1=O
inactive: Potency [1] | Potency [2] | Potency [3] | Potency [4]

CCOC(=O)C(=O)c1csc(NC=O)n1
inactive: Potency [1] | Potency [2] | Potency [3] | Potency [4]

CC[C@H]1O[C@]2(CC[C@@H]1C)C[C@@H]1C[C@@H](C/C=C(\C)C[C@@H](C)/C=C/C=C3\CO[C@@H]4[C@H](O)C(C)=C[C@@H](C(=O)O1)[C@]34O)O2
inactive: Potency [1] | Potency [2] | Potency [3] | Potency [4]

O=C1OC(=O)C2CCCCC12 (configuration not stated)
inactive: Potency [1] | Potency [2] | Potency [3] | Potency [4]

CCC1(C)NC(=O)NC1=O (configuration not stated)
inactive: Potency [1] | Potency [2] | Potency [3] | Potency [4]

CCC(=O)O[C@]1(C(=O)COC)[C@@H](C)C[C@H]2[C@@H]3CCC4=CC(=O)C=C[C@]4(C)C3(F)[C@@H](O)C[C@@]21C (some centres not stated)
inactive: Potency [1] | Potency [2] | Potency [3] | Potency [4]

CC1OCCC1=O (configuration not stated)
inactive: Potency [1] | Potency [2] | Potency [3] | Potency [4]

O=C(O)/C=C(\CC(=O)O)C(=O)O
inactive: Potency [1] | Potency [2] | Potency [3] | Potency [4]

Reference: PubChem BioAssay (Tox21)
